Pf growth 48h: P. falciparum growth inhibition at 48 hours (one generation) | P. falciparum luciferase growth in erythrocytes, 48 h | Potency, µM (series often up to 28.7 µM), without a hit: at the highest dose activity change, negative = inhibition, actives largely listed as inhibitors | 310,000 tested, 5.9% active | AID 504832; note: % is set by controls: 0 for no effect and ±100 for the full control effect
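Luciferase-expressing P. falciparum in infected erythrocytes (2% hematocrit, 0.1% parasitemia final) in RPMI 1640/0.5% Albumax were exposed to compound for 48 hours at 37 C, 5% CO2; growth read as luminescence.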
NS1 function inh: influenza NS1 inhibition. Potency, µM (series often up to 46.1 µM), inactives show at the highest dose activity, positive = more growth. 270,000 tested, 0.4% active. AID 2326; calls by dose curve; note: actives are rising curves; nearly all actives have a fitted effect of over 50% in size
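Growth recovery, yeast-based: influenza A NS1 expressed in S. cerevisiae causes slow growth, and suppressors are detected by OD600. The parent strain without NS1 is used as positive control.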
Sm TGR block: inhibitors of Schistosoma mansoni thioredoxin glutathione reductase; Q962Y6; purified TGR, DTNB reduction, TNB absorbance 405 nm; Potency, µM (series often up to 114 µM), for the others: at the highest dose activity change, negative = inhibition, actives largely listed as inhibitors; 360,000 tested, 3% active; note: % is set by controls: 0 for no effect and ±100 for the full control effect; nearly all actives have a fitted effect of over 60% in size
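First, TGR (20 nM dispensed) and NADPH were mixed with compound. Second, a 15 min room-temperature incubation followed. Third, further NADPH and then DTNB were added to start the reaction. Finally, TNB absorbance was monitored kinetically.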
AMA1 RON2 block: disrupts binding of P. falciparum AMA1 to RON2; AlphaScreen AMA1-biotinylated RON2 peptide binding; Potency, µM (top dose mostly 58.2 µM), inactives show at the highest dose activity change, negative = inhibition, actives largely listed as inhibitors; 360,000 tested, 0.2% active;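 note: 0% = vehicle wells and -100% = peptide control; nearly all actives have a fitted effect of over 45% in size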
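AMA1 (3D7) with his tag at 25 nM final met compounds first, then biotinylated RON2 peptide at 25 nM; detection used donor plus acceptor beads, 10 µg/mL apiece, read by AlphaScreen after 30 min at room temperature.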
Pf growth 96h: P. falciparum growth inhibition at 96 hours; P. falciparum luciferase reporter growth, 96 h; 320,000 tested, 6.9% active; AID 504834; Potency, µM (highest dose often 28.7 µM), inactives show top-dose activity change, negative = inhibition, actives largely listed as inhibitors; note: % is set by controls: 0 for no effect and ±100 for the full control effect
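P. falciparum expressing integrated firefly luciferase grown in erythrocytes (2% hematocrit, 0.05% parasitemia final) with compounds for 96 hours at 37 C, 5% CO2. Growth inhibition read as loss of luminescence after adding luciferase detection reagent.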
Starred values were filed as active, the others as inactive; ? = inconclusive; / = no result given; [ ] = remark or other dose. Only some compounds are listed: those with a hit (about 11% of all), similar ones and a draw of the others. Unless noted, calls come from the whole dose curve; as a rule, active = well fitted curve in the direction sought with a large enough effect; inconclusive = small, poorly fitted or top-dose-only effect, or another doubt; inactive = no such curve, though single readings can be large; an effect the other way counts as inactive or inconclusive. Potency is the fitted concentration of half-maximal effect.

SMILES	Pf growth 48h	NS1 function inh	Sm TGR block	AMA1 RON2 block	Pf growth 96h
Cc1nc2sc(C(=O)Nc3ccc(F)cc3)c(N)c2c(-c2ccc(Br)cc2)c1C(=O)Nc1ccc(Cl)cc1	/	/	-2%	/	/
CCN(CC)S(=O)(=O)c1ccc(C(=O)NCc2ccc3c(c2)OCO3)cc1	-8%	/	4%	-13%	?
Cc1cccc(Nc2nnc(SCC(=O)N(C)C3CCS(=O)(=O)C3)s2)c1C (centres undefined)	?	3%	4%	-6%	2.9µM*
CCc1ccccc1NC(=O)CSC1=Nc2ccccc2C2=NC(Cc3ccccc3)C(=O)N12 (centres undefined)	/	/	-1%	/	/
Cc1cc(C)cc(OCc2ccc(C(=O)O)o2)c1	11%	-16%	4%	-3%	26%
COc1ccc(OC)c(NC(=S)N2CCN(Cc3ccccc3)CC2)c1	-1%	1%	3%	0%	18%
CC1CCN(C(c2ccccc2)c2sc3nc(-c4ccco4)nn3c2O)CC1 (centres undefined)	/	/	8%	/	/
COc1ccc(S(=O)(=O)N2CCCCCC2)cc1N(C)S(=O)(=O)c1ccc(C)cc1	-19%	30%	5%	-14%	10µM*
O=C(CNC(=S)N(Cc1ccccc1F)C1CCCCC1)NCCN1CCOCC1	-3%	/	9%	-3%	-24%
CSc1nnc(Cn2c(=O)sc3ccccc32)n1CCc1ccccc1	/	-45%	-14%	-8%	13µM*
COc1cccc(OC)c1C(=O)OCC(=O)NC1CCCCCC1	?	/	-27%	5%	?
O=C(OCC(=O)N1CCN(c2ccccc2)CC1)c1cc(Cl)ccc1[N+](=O)[O-]	-26%	-8%	2%	?	12µM*
Cc1cn2c(=O)c(S(=O)(=O)N3CCN(c4cc(Cl)ccc4C)CC3)c(C)nc2s1	/	/	-1%	/	/
COc1ccc(C(=O)NNS(=O)(=O)c2ccc(OC)cc2)cc1	26%	9%	-3%	0%	?
O=C(C1CC1)N1CCc2cc(Br)cc(S(=O)(=O)N3CCCCCC3)c21	1.7µM*	-84%	2%	-9%	/
Nc1scn[n+]1Cc1cccc2cccnc12	?	-6%	8%	60%	?
CN(C)c1ccc(O)c2c1CC1CC3[C@@H](N(C)C)C(=O)C(C(N)=O)=C(O)[C@]3(O)C(=O)C1=C2O (some centres undefined)	4.7µM*	-2%	?	?	0.33µM*
CCNC(=O)C1CCN(c2nc3ccccc3nc2C(F)(F)F)CC1	/	/	11%	/	/
CC1CCN(S(=O)(=O)c2cc(C(=O)NC3(C)CCS(=O)(=O)C3)ccc2Br)CC1 (centres undefined)	?	/	-3%	-4%	9.3µM*
COc1ccc(CN(C(=O)CSc2nnc(-c3c[nH]c4ccccc34)o2)c2ccc(F)cc2)cc1OC	4.1µM*	28%	0%	-22%	?
CCN(c1ccc(OC)cc1)S(=O)(=O)c1cc(-c2cc(C)no2)ccc1OC	?	2%	4%	-1%	?
Cc1ccc(OCC(=O)Oc2cccc(C)c2C)cc1	41%	-3%	-2%	10%	12µM*
CCC(C)NC(=O)CN(c1ccc(OC)cc1)S(=O)(=O)c1ccc(NC(C)=O)cc1 (centres undefined)	?	14%	6%	0%	6.6µM*
CN(C)S(=O)(=O)c1cccc(NC(=S)NCCCn2ccnc2)c1	4%	/	50µM*	-19%	-5%
Cc1occc1C(=O)NC(C)C1CCCO1 (centres undefined)	13%	-5%	22µM*	17%	/
SMILES	Pf growth 48h	NS1 function inh	Sm TGR block	AMA1 RON2 block	Pf growth 96h
COc1ccc(-n2nc(C(=O)NCC(=O)NC3CCCC(C)C3C)c3ccccc3c2=O)c(OC)c1 (centres undefined)	?	20%	1%	12%	5.9µM*
COc1ccc(C(=O)NCC(c2ccco2)N2CCc3ccccc32)c(OC)c1 (centres undefined)	12µM*	/	0%	-27%	13µM*
CN(c1ccc(OCC(=O)OCC(=O)Nc2ccc(F)cc2)cc1)S(=O)(=O)c1ccc(Cl)cc1	-7%	-12%	1%	5%	?
Cc1ccccc1NC(=S)Nc1ccc2[nH]c(=O)[nH]c2c1	-6%	4%	-33%	-11%	26%
COc1ccccc1OCC(O)Cn1c(=N)n(CCN2CCCCC2)c2ccccc21 (centres undefined)	3.3µM*	-5%	-15%	1%	-22%
CN(Cc1cnn(C)c1)C(=O)CC1C(=O)NCCN1Cc1cccc(Oc2ccccc2)c1 (centres undefined)	-11%	1%	40µM*	0%	-2%
CC1=CC(C)(C)Nc2ccc(Cc3ccc4c(c3)C(C)=CC(C)(C)N4)cc21	?	?	4µM*	16µM*	?
Cc1ccc(NC(=O)C2COc3ccccc3O2)cc1S(=O)(=O)N1CCCCC1 (centres undefined)	9.3µM*	/	-2%	-1%	?
CN1CCN(C(=O)CCN2C(=O)/C(=C\c3ccc(Cl)cc3)SC2=S)CC1	-7%	-6%	-10%	3%	8.3µM*
Fc1ccc(C2c3cccn3CCN2C(=S)Nc2cccc(F)c2)cc1 (centres undefined)	?	/	-34%	-5%	?
Oc1ccc2ccccc2c1N=Nc1ccccc1F	-21%	2%	-24%	10µM*	?
CC(c1c(O)c2ccccc2[nH]c1=O)C1(C)CCC(O)C(C)(C)O1 (centres undefined)	?	3%	11%	12%	?
CCCCCCCCCCCC[n+]1ccc2ccccc2c1	0.3µM*	/	/	/	3µM*
COc1cc(C(=O)Nc2nnc(S(=O)(=O)N(C)c3ccccc3)s2)cc(OC)c1OC	/	/	0%	/	/
CCOC(=O)c1c(CN2CCCCC2)n(C)c2cc(Br)c(O)c(CN(C)C)c12	/	-4%	-21%	11%	12µM*
CNC(=S)Nc1cccc(C(=O)OC)c1	17%	-2%	32µM*	-19%	0%
Cc1cc(Cc2cc(C)c(N)cc2N)c(N)cc1N	/	8.9µM*	/	/	/
Cc1ccc(S(=O)(=O)N2CC(O)CC2C(=O)OCc2nc3sc(C)c(C)c3c(=O)[nH]2)cc1 (centres undefined)	12µM*	19%	-19%	18%	13µM*
CCOC(=O)C(C)Sc1nnc(NC(=O)c2ccc(C)c([N+](=O)[O-])c2)s1 (centres undefined)	-3%	-24%	8%	6%[2.32 µM]	15µM*
O=C(CCc1ccccc1)N1CCN(c2ccc(F)cc2)CC1	-5%	-9%	/	-8%	0%

High-throughput results: PubChem, National Center for Advancing Translational Sciences (NCATS)
